From PubChem BioAssay (Tox21)
Values joined by “and” are separate entries in the source; they are usually repeats but may differ in a detail not shown here. Equal entries are not always repeated. Inconclusive results are not listed. A call without a number means that no potency is given here. Some compounds were tested as several samples or in several runs, with calls that do not always agree. Active and inactive are the calls of the source. The call rests on the fitted dose curve; in most records, active means well fitted curve in the direction sought with a large enough effect in the repeat runs; inconclusive means weak or mixed curves; inactive means no such curve, though single readings can be large; an effect the other way counts as inactive or inconclusive.

Key:
[1] = qHTS RealTime-Glo MT Cell Viability Assay in HEK293 cells - 40 hour (AID 1224874); conditions: RealTime-Glo luminescence; max response: stronger effect = lower value; further: nearly all actives have a fitted effect of over 50% in size; further: potency means the concentration at half of the fitted maximal effect
Summary of the method: (§1)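 Cells were seeded together with NanoLuc luciferase and a prosubstrate that viable cells reduce to a luciferase substrate. After a 5 h incubation at 37 C/5% CO2, compounds were added and luminescence was measured repeatedly during 40 h of treatment.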

[2] = A CellTox Green Cytotoxicity Assay to monitor cytotoxicity in HEK293 cells - 24 hour (AID 1224875); further: series mostly up to about 77 µM; nearly all actives have a fitted effect of over 45% in size
Summary of the method: (§2)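 Nonlytic real-time cytotoxicity: HEK293 + CellTox Green reagent plated, 5 h preincubation, pintool compound addition (23 nL in DMSO), 37 C for 40 h, fluorescence measured at successive time points.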

[3] = A CellTox Green Cytotoxicity Assay to monitor cytotoxicity in HepG2 cells - 16 hour (AID 1224876); further: nearly all actives have a fitted effect of over 45% in size
Summary of the method: (§3)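 Read-out is fluorescence of a cyanine dye excluded from live cells that stains DNA of dead HepG2 cells, with signal proportional to cytotoxicity. Plates were read at 0, 8, 16, 24, 32 and 40 h after compound addition.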

[4] = qHTS RealTime-Glo MT Cell Viability Assay in HepG2 cells - 32 hour (AID 1224877); further: nearly all actives have a fitted effect of over 55% in size
Summary of the method: (§4)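 Cells + NanoLuc/prosubstrate dispensed (600 cells/well) → 5 h at 37 C/5% CO2 → compounds in DMSO transferred → 40 h incubation at 37 C, luminescence read at 0, 8, 16, 24, 32, 40 h.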

[5] = A CellTox Green Cytotoxicity Assay to monitor cytotoxicity in HepG2 cells - 24 hour (AID 1224878); further: nearly all actives have a fitted effect of over 45% in size
Summary of the method: as §3

[6] = A CellTox Green Cytotoxicity Assay to monitor cytotoxicity in HepG2 cells - 40 hour (AID 1224879); further: nearly all actives have a fitted effect of over 40% in size; further: potency means the concentration at half of the fitted maximal effect
Summary of the method: as §3

[7] = qHTS RealTime-Glo MT Cell Viability Assay in HEK293 cells - 0 hour (AID 1224880); further: top concentration of the series differs between compounds; nearly all actives have a fitted effect of over 45% in size
Summary of the method: as §1

[8] = A CellTox Green Cytotoxicity Assay to monitor cytotoxicity in HEK293 cells - 32 hour (AID 1224881); further: nearly all actives have a fitted effect of over 40% in size
Summary of the method: as §2

[9] = A CellTox Green Cytotoxicity Assay to monitor cytotoxicity in HepG2 cells - 0 hour (AID 1224882); further: nearly all actives have a fitted effect of over 35% in size
Summary of the method: as §3

[10] = A CellTox Green Cytotoxicity Assay to monitor cytotoxicity in HEK293 cells - 8 hour (AID 1224884); further: nearly all actives have a fitted effect of over 35% in size
Summary of the method: as §2

[11] = qHTS RealTime-Glo MT Cell Viability Assay in HepG2 cells - 16 hour (AID 1224885); further: nearly all actives have a fitted effect of over 50% in size
Summary of the method: as §4

[12] = qHTS RealTime-Glo MT Cell Viability Assay in HEK293 cells - 24 hour (AID 1224886); further: nearly all actives have a fitted effect of over 50% in size; further: potency means the concentration at half of the fitted maximal effect
Summary of the method: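 Tox21 10K qHTS, HEK293, 600 cells/well, RealTime-Glo reagent co-dispensed with cells; 5 h preincubation, compound by pintool, 37 C, luminescence at 0–40 h.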

[13] = qHTS RealTime-Glo MT Cell Viability Assay in HEK293 cells - 8 hour (AID 1224887); further: top concentration of the series differs between compounds; nearly all actives have a fitted effect of over 50% in size
Summary of the method: as §1

[14] = A CellTox Green Cytotoxicity Assay to monitor cytotoxicity in HEK293 cells - 16 hour (AID 1224888); further: nearly all actives have a fitted effect of over 35% in size
Summary of the method: as §2

[15] = qHTS RealTime-Glo MT Cell Viability Assay in HepG2 cells - 0 hour (AID 1224889); further: nearly all actives have a fitted effect of over 50% in size
Summary of the method: as §4

[16] = A CellTox Green Cytotoxicity Assay to monitor cytotoxicity in HepG2 cells - 8 hour (AID 1224890); further: nearly all actives have a fitted effect of over 45% in size
Summary of the method: as §3

[17] = qHTS assay to identify small molecule antagonists of the estrogen receptor alpha (ER-alpha) signaling pathway using the BG1 cell line in the presence of 0.1 nM 17-beta-estradiol - cell viability counter screen (AID 1259241); further: nearly all actives have a fitted effect of over 40% in size
Summary of the method: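 Following 5 days in phenol red-free medium with charcoal-stripped serum, VM7Luc4E2 cells received test compounds alongside 0.1 nM 17beta-estradiol (final) at 37C for 22 hr. Live cells were then quantified via protease-substrate fluorescence.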

[18] = qHTS assay to identify small molecule antagonists of the androgen receptor (AR) signaling pathway using the MDA cell line in the presence of 0.5 nM R1881 - cell viability counter screen (AID 1259242); further: nearly all actives have a fitted effect of over 45% in size
Summary of the method: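 Counter screen for cytotoxicity run in the same wells as the AR antagonist reporter screen: MDA-kb2 cells were treated 16 hr with test compounds and 0.5 nM R1881, then live-cell protease activity was measured by fluorescence.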

[19] = A CellTox Green Cytotoxicity Assay to monitor cytotoxicity in HepG2 cells - 32 hour (AID 1224883); further: nearly all actives have a fitted effect of over 50% in size; further: potency means the concentration at half of the fitted maximal effect
Summary of the method: as §3

[20] = target: Androgen receptor (Homo sapiens) (UniProt P10275); experiment: qHTS assay to identify small molecule antagonists of the androgen receptor (AR) signaling pathway using the MDA cell line in the presence of 0.5 nM R1881 (AID 1259243); further: nearly all actives have a fitted effect of over 50% in size; further: potency means the concentration at half of the fitted maximal effect
Chain of Androgen receptor (Homo sapiens) (P10275 whole entry, looked up): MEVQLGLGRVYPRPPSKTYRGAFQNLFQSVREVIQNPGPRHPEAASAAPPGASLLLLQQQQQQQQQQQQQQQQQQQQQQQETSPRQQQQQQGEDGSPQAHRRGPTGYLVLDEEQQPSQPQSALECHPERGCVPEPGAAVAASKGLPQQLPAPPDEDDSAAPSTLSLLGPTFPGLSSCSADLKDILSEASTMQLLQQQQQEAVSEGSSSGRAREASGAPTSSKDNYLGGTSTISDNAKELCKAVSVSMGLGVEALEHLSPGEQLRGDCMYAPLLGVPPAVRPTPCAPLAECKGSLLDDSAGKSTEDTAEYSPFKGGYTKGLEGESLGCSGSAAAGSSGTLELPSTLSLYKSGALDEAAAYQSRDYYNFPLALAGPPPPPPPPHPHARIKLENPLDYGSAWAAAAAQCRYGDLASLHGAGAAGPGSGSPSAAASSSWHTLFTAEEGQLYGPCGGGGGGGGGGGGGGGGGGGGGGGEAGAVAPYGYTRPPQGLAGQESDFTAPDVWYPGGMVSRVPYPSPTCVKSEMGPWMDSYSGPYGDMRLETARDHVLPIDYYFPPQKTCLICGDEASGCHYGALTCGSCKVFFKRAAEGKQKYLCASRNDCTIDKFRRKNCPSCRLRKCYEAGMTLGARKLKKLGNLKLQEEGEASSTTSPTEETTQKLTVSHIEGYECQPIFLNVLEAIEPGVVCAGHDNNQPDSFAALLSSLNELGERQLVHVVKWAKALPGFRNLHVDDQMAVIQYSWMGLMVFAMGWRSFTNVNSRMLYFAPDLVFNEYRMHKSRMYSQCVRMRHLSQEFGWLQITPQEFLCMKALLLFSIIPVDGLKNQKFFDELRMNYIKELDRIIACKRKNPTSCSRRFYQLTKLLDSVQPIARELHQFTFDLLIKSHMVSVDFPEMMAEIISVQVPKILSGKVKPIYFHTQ
Summary of the method: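 Luciferase luminescence is the read-out: compounds are tested for suppressing 0.5 nM R1881-driven MMTV reporter activity in MDA-kb2 cells after 16 hr at 37C.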

Structure (SMILES): C#CCN(C)[C@H](C)Cc1ccccc1
- max response [1]: 3.52% (inactive) and 3.78% (inactive)
- Potency [2]: inactive
- Potency [3]: inactive
- outcome [4]: inactive
- Potency [5]: inactive
- Potency [6]: inactive
- outcome [7]: inactive
- Potency [8]: inactive
- Potency [9]: inactive
- Potency [10]: inactive
- outcome [11]: inactive
- Potency [12]: inactive
- outcome [13]: inactive
- Potency [14]: inactive
- outcome [15]: inactive
- Potency [16]: inactive
- Potency [17]: inactive
- outcome [18]: inactive

Structure (SMILES): CN=C=S
- max response [1]: 6.14% (inactive) and -4.64% (inactive)
- Potency [2]: inactive
- Potency [3]: inactive
- outcome [4]: inactive
- Potency [5]: inactive
- Potency [6]: inactive
- outcome [7]: inactive
- Potency [8]: inactive
- Potency [9]: inactive
- Potency [10]: inactive
- Potency [12]: inactive
- outcome [13]: inactive
- Potency [14]: inactive
- outcome [15]: inactive
- Potency [16]: inactive
- Potency [17]: inactive
- outcome [18]: inactive

Structure (SMILES): Cc1[nH]c(=O)n(C(C)(C)C)c(=O)c1Cl
- max response [1]: -2.63% (inactive) and 1.93% (inactive)
- Potency [2]: inactive
- Potency [3]: inactive
- outcome [4]: inactive
- Potency [5]: inactive
- Potency [6]: inactive
- outcome [7]: inactive
- Potency [8]: inactive
- Potency [9]: inactive
- Potency [19]: inactive
- Potency [10]: inactive
- outcome [11]: inactive
- Potency [12]: inactive
- outcome [13]: inactive
- Potency [14]: inactive
- outcome [15]: inactive
- Potency [16]: inactive
- Potency [17]: inactive
- outcome [18]: inactive
- Potency [20]: inactive

Structure (SMILES): CCOP(OCC)OCC
- max response [1]: 7.3% (inactive) and 7.34% (inactive)
- Potency [2]: inactive
- Potency [3]: inactive
- outcome [4]: inactive
- Potency [5]: inactive
- Potency [6]: inactive
- outcome [7]: inactive
- Potency [8]: inactive
- Potency [9]: inactive
- Potency [19]: inactive
- Potency [10]: inactive
- outcome [11]: inactive
- Potency [12]: inactive
- outcome [13]: inactive
- Potency [14]: inactive
- outcome [15]: inactive
- Potency [16]: inactive
- Potency [17]: inactive
- outcome [18]: inactive

Structure (SMILES): [N-]=[N+]=[N-]
- max response [1]: -10.7% (inactive) and 2.12% (inactive)
- Potency [2]: inactive
- Potency [3]: inactive
- outcome [4]: inactive
- Potency [5]: inactive
- Potency [6]: inactive
- outcome [7]: inactive
- Potency [8]: inactive
- Potency [9]: inactive
- Potency [19]: inactive
- Potency [10]: inactive
- outcome [11]: inactive
- Potency [12]: inactive
- outcome [13]: inactive
- outcome [15]: inactive
- Potency [17]: inactive
- outcome [18]: inactive
- Potency [20]: 41.8 µM (active) and inactive

Structure (SMILES): CC(NC(C)(C)C)C(=O)c1cccc(Cl)c1 (stereo not drawn)
- max response [1]: 6.38% (inactive) and -11.6% (inactive)
- Potency [2]: inactive
- Potency [3]: inactive
- outcome [4]: inactive
- Potency [5]: inactive
- Potency [6]: inactive
- outcome [7]: inactive
- Potency [8]: inactive
- Potency [9]: inactive
- Potency [10]: inactive
- outcome [11]: inactive
- Potency [12]: inactive
- outcome [13]: inactive
- Potency [14]: inactive
- outcome [15]: inactive
- Potency [16]: inactive
- Potency [17]: inactive
- outcome [18]: inactive

Structure (SMILES): CON(C)C(=O)Nc1ccc(Cl)c(Cl)c1
- Potency [1]: 43.6 µM (active)
- max response [1]: -28.4% (inactive)
- Potency [2]: inactive
- Potency [3]: inactive
- outcome [4]: inactive
- Potency [5]: inactive
- Potency [6]: inactive
- outcome [7]: inactive
- Potency [8]: inactive
- Potency [9]: inactive
- Potency [19]: inactive
- Potency [10]: inactive
- outcome [11]: inactive
- Potency [12]: inactive and 43.6 µM (active)
- outcome [13]: inactive
- Potency [14]: inactive
- outcome [15]: inactive
- Potency [17]: inactive
- outcome [18]: inactive

Structure (SMILES): C1CC2OC2CC1C1CO1 (stereo not drawn)
- max response [1]: 9.84% (inactive)
- Potency [2]: inactive
- Potency [3]: inactive
- outcome [4]: inactive
- Potency [5]: inactive
- Potency [6]: inactive
- outcome [7]: inactive
- Potency [8]: inactive
- Potency [9]: inactive
- Potency [19]: inactive
- Potency [10]: inactive
- Potency [12]: inactive
- outcome [13]: inactive
- Potency [14]: inactive
- outcome [15]: inactive
- Potency [17]: inactive
- outcome [18]: inactive

Structure (SMILES): COC(=O)NS(=O)(=O)c1ccc(N)cc1
- max response [1]: 15.7% (inactive) and 20.4% (inactive)
- Potency [2]: inactive
- Potency [3]: inactive
- outcome [4]: inactive
- Potency [5]: inactive
- Potency [6]: inactive
- outcome [7]: inactive
- Potency [8]: inactive
- Potency [9]: inactive
- Potency [19]: inactive
- Potency [10]: inactive
- Potency [12]: inactive
- outcome [13]: inactive
- Potency [14]: inactive
- outcome [15]: inactive
- Potency [17]: inactive
- outcome [18]: inactive

Structure (SMILES): c1ccc2c(c1)Oc1ccccc1O2
- max response [1]: 4.43% (inactive) and 0.097% (inactive)
- Potency [2]: inactive
- Potency [3]: inactive
- outcome [4]: inactive
- Potency [5]: inactive
- Potency [6]: 30.5 µM (active) and inactive
- outcome [7]: inactive
- Potency [8]: inactive
- Potency [9]: inactive
- Potency [19]: inactive
- Potency [10]: inactive
- outcome [11]: inactive
- Potency [12]: inactive
- outcome [13]: inactive
- Potency [14]: inactive
- outcome [15]: inactive
- Potency [16]: inactive
- Potency [17]: inactive
- outcome [18]: inactive

Structure (SMILES): Cc1ccc([N+](=O)[O-])cc1C
- max response [1]: -0.25% (inactive) and 2.38% (inactive)
- Potency [2]: inactive
- Potency [3]: inactive
- outcome [4]: inactive
- Potency [5]: inactive
- Potency [6]: inactive
- outcome [7]: inactive
- Potency [8]: inactive
- Potency [9]: inactive
- Potency [19]: inactive
- Potency [10]: inactive
- Potency [12]: inactive
- outcome [13]: inactive
- outcome [15]: inactive
- Potency [16]: inactive
- Potency [17]: inactive
- outcome [18]: inactive

Structure (SMILES): O=c1ccc(=O)[nH][nH]1
- max response [1]: -2.89% (inactive) and -0.4% (inactive)
- Potency [2]: inactive
- Potency [3]: inactive
- outcome [4]: inactive
- Potency [5]: inactive
- Potency [6]: inactive and 130 nM (active)
- outcome [7]: inactive
- Potency [8]: inactive
- Potency [9]: inactive
- Potency [19]: inactive and 130 nM (active)
- Potency [10]: inactive
- Potency [12]: inactive
- outcome [13]: inactive
- outcome [15]: inactive
- Potency [16]: inactive
- Potency [17]: inactive
- outcome [18]: inactive
- Potency [20]: inactive

Structure (SMILES): CN(C)CCO
- max response [1]: -6.53% (inactive) and -6.4% (inactive)
- Potency [2]: inactive
- Potency [3]: inactive
- outcome [4]: inactive
- Potency [5]: inactive
- Potency [6]: inactive
- outcome [7]: inactive
- Potency [8]: inactive
- Potency [9]: inactive
- Potency [19]: inactive
- Potency [10]: inactive
- outcome [11]: inactive
- Potency [12]: inactive
- outcome [13]: inactive
- Potency [14]: inactive
- outcome [15]: inactive
- Potency [17]: inactive
- outcome [18]: inactive

Structure (SMILES): CCOP(=S)(OCC)SCCSCC
- max response [1]: 5.05% (inactive) and 1.7% (inactive)
- Potency [2]: inactive
- Potency [3]: inactive
- outcome [4]: inactive
- Potency [5]: inactive
- Potency [6]: inactive
- outcome [7]: inactive
- Potency [8]: inactive
- Potency [9]: inactive
- Potency [19]: inactive
- Potency [10]: inactive
- Potency [12]: inactive
- outcome [13]: inactive
- Potency [14]: inactive
- outcome [15]: inactive
- Potency [16]: inactive
- Potency [17]: inactive
- outcome [18]: inactive
